Structures can show the parent of a compound that is named as a salt.
How the values were obtained:
Assay in all cases: thermal shift delta Tm vs DMSO control; higher = stronger stabilization (binding)
Conditions in all cases: 12.5 µM; protein concentration 2 µM
LOC_OS04G57630-cb004 = tested on: LOC_OS04G57630-cb004
Method in brief: (§1)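 Thermal shift values come from differential scanning fluorimetry on purified rice kinase domains made in E. coli, with melting temperatures obtained from Boltzmann fits. Samples of 19.5 μl held 2 μM kinase, 100 mM potassium phosphate pH 7.5, 150 mM NaCl, 10% glycerol, 5 × SYPRO Orange and compound in DMSO, and were heated from 25°C to 95°C at 0.05°C/s. Each shift is a triplicate mean relative to the DMSO-only protein sample.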

LOC_OS05G07850-cb002 = tested on: LOC_OS05G07850-cb002
Method in brief: as §1

LOC_OS05G16824-cb004 = tested on: LOC_OS05G16824-cb004
Method in brief: as §1

LOC_OS05G28520-cb001 = tested on: LOC_OS05G28520-cb001
Method in brief: as §1

LOC_OS05G30820-cb001 = tested on: LOC_OS05G30820-cb001
Method in brief: as §1

LOC_OS05G43570-cb004 = tested on: LOC_OS05G43570-cb004
Method in brief: as §1

LOC_OS06G16330-cb003 = tested on: LOC_OS06G16330-cb003
Method in brief: as §1

LOC_OS06G22820-cb001 = tested on: T1, LOC_OS06G22820-cb001
T1 sequence (whole entry): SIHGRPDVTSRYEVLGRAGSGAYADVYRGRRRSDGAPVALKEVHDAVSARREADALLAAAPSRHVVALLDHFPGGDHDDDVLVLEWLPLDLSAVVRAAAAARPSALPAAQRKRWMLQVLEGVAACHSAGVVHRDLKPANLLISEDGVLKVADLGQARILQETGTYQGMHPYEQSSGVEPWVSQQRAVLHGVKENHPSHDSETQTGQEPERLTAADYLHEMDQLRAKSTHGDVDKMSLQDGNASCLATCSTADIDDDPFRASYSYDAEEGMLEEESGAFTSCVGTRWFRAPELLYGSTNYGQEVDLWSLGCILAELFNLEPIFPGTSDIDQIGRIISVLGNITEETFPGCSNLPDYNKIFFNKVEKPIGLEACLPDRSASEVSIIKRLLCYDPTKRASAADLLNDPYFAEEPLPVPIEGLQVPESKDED
Method in brief: as §1

LOC_OS07G06570-cb004 = tested on: LOC_OS07G06570-cb004
Method in brief: as §1

LOC_OS07G07230-cb001 = tested on: LOC_OS07G07230-cb001
Method in brief: as §1
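Further: purified Escherichia coli-expressed rice kinase domain construct.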

Chain of LOC_OS06G16330-cb003 (as listed by the source): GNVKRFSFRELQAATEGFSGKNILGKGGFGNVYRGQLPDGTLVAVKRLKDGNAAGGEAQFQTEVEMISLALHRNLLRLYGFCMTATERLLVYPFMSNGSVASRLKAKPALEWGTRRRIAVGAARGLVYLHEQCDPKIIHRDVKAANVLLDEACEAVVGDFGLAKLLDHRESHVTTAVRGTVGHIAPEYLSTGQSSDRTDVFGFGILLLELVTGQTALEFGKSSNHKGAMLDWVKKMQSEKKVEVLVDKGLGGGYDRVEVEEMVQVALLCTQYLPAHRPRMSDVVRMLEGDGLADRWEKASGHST

Compound	thermal shift delta Tm (LOC_OS04G57630-cb004) [°C]	thermal shift delta Tm (LOC_OS05G07850-cb002) [°C]	thermal shift delta Tm (LOC_OS05G16824-cb004) [°C]	thermal shift delta Tm (LOC_OS05G28520-cb001) [°C]	thermal shift delta Tm (LOC_OS05G30820-cb001) [°C]	thermal shift delta Tm (LOC_OS05G43570-cb004) [°C]	thermal shift delta Tm (LOC_OS06G16330-cb003) [°C]	thermal shift delta Tm (LOC_OS06G22820-cb001) [°C]	thermal shift delta Tm (LOC_OS07G06570-cb004) [°C]	thermal shift delta Tm (LOC_OS07G07230-cb001) [°C]
Cc1cc(N2CCOCC2)cc2[nH]c(-c3c(NC[C@@H](O)c4cccc(Cl)c4)cc[nH]c3=O)nc12	-0.02	9.39	5.37	1.06	0.82	0.65	4.87	0.56	-0.16	0.74
Cn1cc(/C=C2\C(=O)Nc3cccnc32)c2ccccc21	2.07	9.12	10.2	0.86	0.81	0.41	7.67	0.62	1.66	0.42
CC1(C)OC(=O)C=C[C@]2(C)[C@H]3CC[C@@]4(C)[C@H](c5ccoc5)OC(=O)[C@H]5O[C@]54[C@]3(C)C(=O)C[C@@H]12 [Obacunone]	-0.08	-0.17	0.73	0.17	0.18	0.33	-0.35	0.3	1.76	0.44
CCNC(=O)Nc1ccc(-c2nc3c(c(N4CCOC[C@@H]4C)n2)CCN(C2COC2)C3)cc1	0.05	0.56	-1.52	0	0.54	0.3	0.18	0.27	1.06	0.66
CC#CC(=O)N1CC[C@@H](n2c(=O)n(-c3ccc(Oc4ccccc4)cc3)c3c(N)ncnc32)C1 [ONO-4059 (GS-4059) hydrochloride]	0.32	-0.32	-5.29	0.56	0.41	0.2	-0.41	0.35	0.52	0.73
c1nc2c(NC3CCCCC3)nc(Nc3ccc(N4CCOCC4)cc3)nc2[nH]1 [Reversine]	3.78	12	11.7	0.53	4.07	1.11	8.57	0.3	1.48	1.02
Cc1cc([C@@H](C)Nc2ccccc2C(=O)O)c2nc(N3CCOCC3)cc(=O)n2c1	0.31	-0.01	-0.08	0.3	0.51	0.63	-0.44	0.63	1.04	-0.17
N#Cc1cnc(Nc2cc(NC[C@H]3CNCCO3)c(C(F)(F)F)cn2)cn1	0.23	4.22	4.42	0.04	0.75	0.11	2.23	0.3	1.08	0.52
CC(=O)c1c(C)c2cnc(Nc3ccc(N4CCNCC4)cn3)nc2n(C2CCCC2)c1=O	0.52	5.93	5.52	0.05	0.23	0.31	4.77	-0.1	0.7	0.73
CN(C[C@@H]1COCCO1)S(=O)(=O)Nc1ccc2ccc3ncc(-c4cnn(C)c4)cc3c(=O)c2c1	4.12	10.5	7.72	0.77	1.85	0.41	7.23	0.65	1.07	0.63
Cc1ccc(-n2nc(C(C)(C)C)cc2NC(=O)NCc2cc(F)ccc2Oc2ccc3c(cnn3CCO)c2)cc1 [Pexmetinib (ARRY-614)]	5.61	7.46	-1.5	0.41	0.66	0.54	3.89	0.91	0.14	-0.6
O=c1c(-c2ccc(O)cc2)coc2cc(O)cc(O)c12 [Genistein]	-1.09	5.31	-0.94	-0.31	0.78	0.36	0.87	0.81	-0.45	0.02
Cc1ccc(NC(=O)c2ccc(CN3CCN(C)CC3)cc2)cc1Nc1nccc(-c2cccnc2)n1 [Imatinib (STI571)]	0.39	2.43	-0.13	0.71	0.5	0.23	0.3	0.22	1.37	0.97
COc1cc2c(N3CCN(C(=O)Nc4ccc(OC(C)C)cc4)CC3)ncnc2cc1OCCCN1CCCCC1 [Tandutinib (MLN518)]	2.05	1.44	0.72	0.2	0.16	0.41	-1.38	0.3	1.1	0.38
C#Cc1cccc(Nc2ncnc3cc4c(cc23)OCCOCCOCCO4)c1 [Icotinib]	1.01	8.46	-0.7	0.87	0.31	0.43	3.06	0.81	1	0.07
CN1CCN(c2cccc(Nc3nc4c(-c5ccc(S(C)(=O)=O)cc5)cccn4n3)c2)CC1	0.63	5.82	6.48	0.11	0.63	0.2	4.09	0.43	0.46	-0.02
N[C@@H]1CCCN(c2c(/C=C3\SC(=O)NC3=O)cccc2-c2ccccc2)C1	0.42	2.29	-1.84	0.64	0.34	-0.01	-0.21	0.41	1.48	0.3
CCc1ccc(/C=C2/SC(=S)NC2=O)cc1	0.22	2.65	-3.64	1.2	0.82	1	0.48	1.04	1.65	0.27
Cc1cc(C(=O)Nc2nc3cccc(Cl)c3n2[C@@H]2CCCCN(C(=O)/C=C/CN(C)C)C2)ccn1 [Nazartinib (EGF816, NVS-816)]	0.04	3.43	-0.02	0.54	0.6	0.38	0.74	0.4	1.91	0.43
COc1cc2c(cc1OC)[C@@H]1C(=O)c3ccc4c(c3O[C@@H]1CO2)C=CC(C)(C)O4 [Deguelin]	0.18	-0.44	-0.75	-0.03	-0.19	0.47	-0.59	0.97	0.49	-0.57

Source: the supplement of paper PMC9694430
